# Results published in PubChem BioAssay.
# Active and inactive are the calls of the source.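 How the source made its calls, unless noted: active means NADPH fluorescence slope more negative than the mean of all samples by about 3 SD, 99.7% confidence; inactive means the rest.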
# What was measured:
# [1] = inhibitors of TNFa-induced NFkB p65 translocation, primary screen, imaging, HUVEC, MLSMR starter and 10KST1 sets (AID 438;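 active means inhibition above 20% together with a positive visual image hit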;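 further: compound added about 3h40 before a 20 min TNFalpha stimulation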;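 on inhibition: signal is the nuclear over cytoplasmic p65 intensity ratio per well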); conditions: HUVEC TNFa-induced p65 nuclear translocation; cell count: measured here: nuclei count (cytotoxicity indicator), at 2.08 µM; inhibition: at 2 µM, stronger effect = higher value, 0% TNFa-plus-vehicle, 100% no-TNFa wells
# [2] = reduction of polyQ htt aggregates in cells – imaging, exon1htt(103Q)mCFP cells, high-content imaging, primary screen (AID 483;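 active means visual image review flags a hit and inhibition of aggregation exceeds 20%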;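 further: compound exposure lasted 3 days before fixation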;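 on nuclei count: percent of the per-plate median nuclei count of sample wells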); conditions: exon1htt(103Q)mCFP cell line, aggregate imaging, at 2 µM; inhibition of aggregation: stronger effect = higher value; nuclei count: measured here: cell count, toxicity
# [3] = endothelial E-selectin expression blockers – imaging, HUVEC, immunofluorescence, MLSMR starter and 10KST1 sets, primary screen (AID 487;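 active means visually confirmed hit in the image check and inhibition above 20%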;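 on inhibition: signal is fraction of cell area covered by stained E-selectin grains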;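 on nuclei count: 100% = median nuclei count of all wells on the same plate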); conditions: HUVEC TNFalpha-induced E-selectin immunofluorescence imaging, at 2 µM; inhibition: stronger effect = higher value; nuclei count: measured here: cell number, toxicity
# [4] = Primary imaging screen for DUSP6 inhibitors that restore phospho-Erk in transfected HeLa cells, chemical complementation (AID 609;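 active means compounds giving at least 50% inhibition in the cell-based MKP-3 phosphatase rescue imaging test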;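 on inhibition: phospho-Erk level distribution per well compared with pooled transfected vehicle control wells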); conditions: HeLa MKP-3 transfected, phospho-Erk imaging KS statistic, at 10 µM, cells stimulated with TPA for 15 min
# [5] = target: Dual specificity protein phosphatase 6 (Homo sapiens) (UniProt Q16828); experiment: as above; conditions: HeLa MKP-3 transfected, phospho-Erk imaging KS statistic; at 10 µM; stronger effect = higher value; cells stimulated with TPA for 15 min
# [6] = target: Voltage-gated potassium channel subunit beta-2 (Rattus norvegicus) (UniProt P62483); experiment: inhibitors of rat Kvbeta2 reductase activity – biochemical, NADPH fluorescence, primary screen (AID 622;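 active means fluorescence slope higher than the sample average by over 3 SD, cut at about -0.22 in these data, passing the limit was not always enough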;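 further: slope of raw intensity against log time taken from 70 to 1610 s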); conditions: recombinant KvBeta, 4-cyanobenzaldehyde reduction, at 10 µM, stronger effect = higher value
# [7] = target: Voltage-gated potassium channel subunit beta-2 (Rattus norvegicus) (UniProt P62483); experiment: enhancers of rat Kvbeta2 NADPH turnover – biochemical, NADPH fluorescence, primary screen (AID 623); conditions: Recombinant KvBeta, NADPH fluorescence decrease slope, 10 min; at 10 µM; stronger effect = lower value;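 further: fluorescence intensity change per second fitted from 20 to 320 s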
# [8] = target: Alpha-2C adrenergic receptor (Homo sapiens) (UniProt P18825); experiment: compounds altering alpha2C-coupled GIRK flux – cell-based, HEK293 alpha2C/GIRK1/2, thallium flux, primary screen (AID 624;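 active means fluorescence slope after compound addition differing from the mean of all screened samples at 99.7% confidence, in either direction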;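 further: slope of fluorescence ratio to pre-addition baseline per second over 15 to 24 s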); conditions: thallium flux BTC fluorescence, at 10 µM, actives lie on both sides
# [9] = target: Muscarinic acetylcholine receptor M4 (Homo sapiens) (UniProt P08173); experiment: M4-linked GIRK flux change, two-sided – cell-based, HEK293 M4/GIRK, thallium flux, BTC-AM, M4 allosteric agonist project, primary screen (AID 625;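 active means fluorescence slope after compound addition differing from the mean of all tested samples at 99.7% confidence, mostly higher but some lower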;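 further: thallium influx through GIRK channels coupled to M4 in HEK293 cells with BTC-AM dye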); conditions: at 10 µM, actives lie on both sides
# [10] = inhibitors of larval lipid processing in zebrafish, primary screen, whole organism, PED6 fluorescence, gall bladder and intestine (AID 686;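 active means a full or partial loss of lipid-probe fluorescence in the fish gall bladder, intestine or both, judged by eye; inactive means no fluorescence loss, or compound toxic to the fish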;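 further: larvae 5 to 7 days old with five fish per well; signal comes from phospholipase A2 cleavage of quenched PED6 carried via bile; overnight exposure to compound and PED6 before scoring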); conditions: Zebrafish larvae PED6 lipid processing, fluorescence scoring; screened at 20 µM (by protocol)
# [11] = loss of swimming-algae plug formation – whole organism, Chlamydomonas reinhardtii, WT vs cilia-less mutant, absorbance, 96-well, primary screen (AID 463189;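 active means inhibition at or above 50% relative to wild type and mutant plate controls; inactive means inhibition below 50%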;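 further: 0% = wild type cc124 cells in DMSO and 100% = ciliumless bld1 mutant cells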); conditions: Chlamydomonas reinhardtii gravitaxis, OD600 absorbance, 2 days; at 10 µM; stronger effect = higher value
# [12] = blockers of RIG-like receptor reporter activation – cell-based, Sendai virus stimulus, luciferase, 10K MLSCN set, TLR/RLR signaling modifier project, primary screen (AID 602276;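 active means inhibition at or above 50% at 10 µM; inactive means inhibition below 50%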;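 further: firefly luciferase from ISG56 promoter only with Renilla not read in this screen; 0% = Sendai virus plus DMSO and 100% = medium plus DMSO without virus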); conditions: HEK293 RL24 IRF3 luciferase reporter, at 10 µM, stronger effect = higher value
# [13] = TLR3 IRF3 reporter activation blockers – cell-based, poly I:C stimulus, luciferase, 10K MLSCN set, primary screen (AID 602277;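 active means inhibition of the reporter signal at or above 50%; inactive means inhibition below 50%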); conditions: HEK293-TLR3 RL24 IRF3 luciferase reporter, at 10 µM, stronger effect = higher value
# [14] = measured here: cell density z-score
# [15] = measured here: nuclear c-Myc green intensity z-score
# [16] = measured here: nuclear pErk red intensity z-score, stronger effect = higher value
# Alpha-2C adrenergic receptor (Homo sapiens), sequence (P18825 whole entry, looked up): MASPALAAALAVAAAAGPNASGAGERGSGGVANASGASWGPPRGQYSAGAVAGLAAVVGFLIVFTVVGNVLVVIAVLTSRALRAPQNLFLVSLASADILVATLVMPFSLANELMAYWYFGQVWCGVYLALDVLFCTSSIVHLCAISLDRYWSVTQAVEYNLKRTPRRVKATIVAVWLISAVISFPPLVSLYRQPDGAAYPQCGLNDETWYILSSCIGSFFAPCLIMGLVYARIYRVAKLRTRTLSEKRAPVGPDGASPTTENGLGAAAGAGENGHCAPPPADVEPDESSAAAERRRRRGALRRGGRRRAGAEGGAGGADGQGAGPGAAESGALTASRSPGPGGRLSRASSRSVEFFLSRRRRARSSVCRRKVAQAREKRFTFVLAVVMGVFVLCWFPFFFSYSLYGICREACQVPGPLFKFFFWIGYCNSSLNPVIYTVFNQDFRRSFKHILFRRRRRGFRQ
# Voltage-gated potassium channel subunit beta-2 (Rattus norvegicus), sequence (P62483 whole entry, looked up): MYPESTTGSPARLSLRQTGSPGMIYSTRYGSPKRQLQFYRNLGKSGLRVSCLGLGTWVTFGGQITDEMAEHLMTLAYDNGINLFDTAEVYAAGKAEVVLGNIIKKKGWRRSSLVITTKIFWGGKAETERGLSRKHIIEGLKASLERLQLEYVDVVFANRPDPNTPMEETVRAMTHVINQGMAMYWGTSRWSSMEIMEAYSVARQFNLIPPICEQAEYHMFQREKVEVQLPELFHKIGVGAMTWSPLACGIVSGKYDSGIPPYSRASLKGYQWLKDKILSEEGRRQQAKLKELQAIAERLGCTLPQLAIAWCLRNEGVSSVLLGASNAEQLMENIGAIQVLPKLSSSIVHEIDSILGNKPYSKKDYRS
# Dual specificity protein phosphatase 6 (Homo sapiens), sequence (Q16828 whole entry, looked up): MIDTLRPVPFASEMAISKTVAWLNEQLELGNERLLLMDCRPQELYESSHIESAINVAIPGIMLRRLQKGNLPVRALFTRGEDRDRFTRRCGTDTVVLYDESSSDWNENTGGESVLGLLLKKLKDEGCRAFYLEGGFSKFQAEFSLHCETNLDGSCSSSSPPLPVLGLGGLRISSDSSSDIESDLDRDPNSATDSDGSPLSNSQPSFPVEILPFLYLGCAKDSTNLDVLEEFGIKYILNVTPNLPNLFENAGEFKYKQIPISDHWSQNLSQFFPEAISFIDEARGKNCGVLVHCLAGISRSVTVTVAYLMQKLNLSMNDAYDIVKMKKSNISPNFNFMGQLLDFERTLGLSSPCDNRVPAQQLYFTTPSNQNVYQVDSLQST
# Muscarinic acetylcholine receptor M4 (Homo sapiens), sequence (P08173 whole entry, looked up): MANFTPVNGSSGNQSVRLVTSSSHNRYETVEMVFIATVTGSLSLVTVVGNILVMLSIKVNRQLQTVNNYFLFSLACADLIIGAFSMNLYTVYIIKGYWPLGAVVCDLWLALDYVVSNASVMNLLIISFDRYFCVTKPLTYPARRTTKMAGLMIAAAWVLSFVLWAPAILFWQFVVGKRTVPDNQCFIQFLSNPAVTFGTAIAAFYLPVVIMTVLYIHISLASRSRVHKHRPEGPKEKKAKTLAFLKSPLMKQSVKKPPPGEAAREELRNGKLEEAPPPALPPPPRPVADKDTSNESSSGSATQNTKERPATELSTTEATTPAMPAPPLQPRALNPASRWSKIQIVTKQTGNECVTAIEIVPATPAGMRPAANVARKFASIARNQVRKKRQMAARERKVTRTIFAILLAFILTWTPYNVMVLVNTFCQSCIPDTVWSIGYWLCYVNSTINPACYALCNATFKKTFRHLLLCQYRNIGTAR
SMILES,cell count [1],inhibition [1],inhibition of aggregation [2],nuclei count [2],inhibition [3],nuclei count [3],"z-score [4, 14]","z-score [4, 15]","z-score [4, 16]",inhibition [5],fluorescence slope [6],NADPH fluorescence slope [7],slope [8],fluorescence slope [9],outcome [10],inhibition [11],inhibition [12],inhibition [13]
Cn1c(=O)c2c(nc(NCc3ccc4c(c3)OCO4)n2Cc2ccccc2F)n(C)c1=O,651,-4.2% (inactive),37.8% (active),50.9%,-161% (inactive),126%,-0.011,-1.47,0.345,1.9e-07% (inactive),-0.45 (inactive),-0.000288 (inactive),0.00635 (inactive),0.00703 (inactive),inactive,38.3% (inactive),-2.97% (inactive),10.4% (inactive)
COc1cc(NS(=O)(=O)c2ccc(N)cc2)nc(OC)n1,482,1.1% (inactive),-12.6% (inactive),82%,-59.5% (inactive),96.6%,0.641,0.795,-0.759,5.79% (inactive),-0.439 (inactive),-7e-05 (inactive),0.00564 (inactive),–,–,20.1% (inactive),24.9% (inactive),51.9% (active)
Cc1c(C2Nc3ccccc3NC3=C2C(=O)CC(C)(C)C3)cnn1C (stereo unspecified),678,34.8% (active),-2% (inactive),115%,-16.2% (inactive),101%,0.508,-0.847,-0.607,14.7% (inactive),-0.548 (inactive),-2.1e-05 (inactive),0.00605 (inactive),0.00628 (inactive),inactive,14.4% (inactive),35.1% (inactive),99.4% (active)
CC(NC(=O)NCCCC(=O)O)(C(F)(F)F)C(F)(F)F,582,-3.7% (inactive),8.7% (inactive),98.1%,-76% (inactive),122%,-0.792,-0.179,1.85,-2.09% (inactive),-0.428 (inactive),-1.9e-05 (inactive),0.00567 (inactive),0.00478 (inactive),inactive,11.9% (inactive),18.9% (inactive),21.7% (inactive)
CC(C)(C)c1ccc(O)c(N)c1,646,-5.1% (inactive),18.9% (inactive),115%,-65.2% (inactive),138%,0.287,-1.2,0.0324,-3.95% (inactive),-0.526 (inactive),-7e-05 (inactive),0.00563 (inactive),0.00646 (inactive),inactive,15.7% (inactive),8.96% (inactive),18% (inactive)
N#CCc1nc2c3c4c(sc3ncn2n1)CCCC4,436,-7.3% (inactive),-155% (inactive),1.9%,-12.1% (inactive),130%,0.106,1.08,0.152,5.95% (inactive),-0.413 (inactive),-4.9e-05 (inactive),0.00471 (inactive),0.00496 (inactive),inactive,0.738% (inactive),5.18% (inactive),-26.2% (inactive)
